# A number with no mark means an inactive call. A call without a number means that no potency is given here. Calls of active or inactive are those of the source. The call rests on the fitted dose curve; in most records, active means well fitted inhibition curve with a large enough effect; inconclusive means small, poorly fitted or top-dose-only effect; inactive means flat fitted curve, though single readings scatter.
# Molecular target: Luciferin 4-monooxygenase (Photinus pyralis) (UniProt P08659)
# Experiment: Primary firefly luciferase (FLuc) qHTS assay for identification of artifact compounds. (AID 1845220); further: nearly all actives have a fitted effect of over 60% in size
# Conditions: purified firefly luciferase, luminescence, 5 min; series mostly up to 54.1 µM
# In short: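 FLuc 10 nM; luciferin 10 uM; ATP 10 uM; Tris-acetate pH 7.6, Mg-acetate 10 mM; 15 min RT preincubation; 5 min reaction; luminescence.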
Compound,Potency,"activity change, negative = inhibition"
O=C(c1c2ccccc2cc2ccccc12)N1CCC(N2CCC[C@@H](C(=O)N3CCOCC3)C2)CC1,inactive,
COc1ccc2c(c1)C=C1Cn3c-2c(C2CCCCC2)c2ccc(cc23)C(=O)NS(=O)(=O)N(C)CCOCCN(C)C1=O,inactive,
C=C1CC2C3(C)C(O)CC(=O)C(C)(C)C3C(O)C(OC(C)=O)C2(C)C2C(=O)OC(C)(C(=O)OC)C(=O)C12C (centres undefined),inactive,
CCC(C)/C=C(C)/C=C/C1=CC2=CC(=O)C(C)(O)C(OC(C)=O)C2CO1 (centres undefined),inactive,
COc1cccc(C)c1C(=O)O[C@@H]1C[C@H](O[C@H]2[C@H](O)C[C@H](O[C@@H]3CCC[C@H]4[C@H]3C=C[C@@H]3CCCC/C=C/[C@H]5C=C(C(=O)O)[C@@H](C)C[C@@]56OC(=O)C(=C6O)OC(=O)[C@@]34C)O[C@@H]2C)O[C@H](C)[C@H]1O,,4.15% [at 11.6 µM]
O=C(N[C@@H]1CC[C@@H](c2cccc(F)c2F)CN(CC(F)(F)F)C1=O)N1CCC(n2c(=O)[nH]c3ncccc32)CC1,inactive,
C=C1[C@@H]2CC[C@@]3(C)[C@H](c4ccoc4)OC(=O)C[C@]13O[C@H]1CC(=O)C(C)(C)[C@H](C(O)C(=O)OC)[C@]12C (some centres undefined),inactive,
COc1cc(/C=C/C(=O)O[C@@H]2O[C@H](CO)[C@@H](O)[C@H](O)[C@H]2O)ccc1O,inactive,
CCOC(=O)CSc1nc2c(sc3ccccc32)c(=O)n1CCCN1CCCC1,inactive,

# From PubChem BioAssay (NCATS)
